Source: PubChem BioAssay (NCATS)
Inconclusive results are not listed. Where a call stands in place of a potency, no number is given. Active and inactive are the calls of the source. Unless noted, calls follow the shape of the full dose curve.

Assays:
[1] = Natriuretic polypeptide receptor (hNpr1) antagonism - Pilot counterscreen GloSensor control cell line (AID 1347045); also: series mostly up to about 38 µM
Summary of the method: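 Control counterscreen: luciferase cGMP-biosensor HEK293 cells (no Npr1) received compound for 30 min at room temperature after GloSensor substrate loading. Luminescence was measured before and 20 min after soluble guanylyl cyclase activation by 50 uM nitroprusside.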

[2] = target: Atrial natriuretic peptide receptor 1 (Homo sapiens) (UniProt P16066); experiment: Natriuretic polypeptide receptor (hNpr1) antagonism - Pilot screen (AID 1347049);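 also: agonist-evoked cGMP luminescence read 20 min after hNppA addition; series mostly up to about 58 µM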
Summary of the method: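 cGMP-sensor HEK293/hNpr1 cells, 1500/well, plated overnight at 37C. 2% GloSensor reagent, 2 h RT. Compound (23 nL pin transfer) 30 min RT, baseline luminescence pre-read. 0.1 nM hNppA, 20 min RT, post-read.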

[3] = target: Atrial natriuretic peptide receptor 2 (Homo sapiens) (UniProt P20594); experiment: Natriuretic polypeptide receptor (hNpr2) antagonism - Pilot subtype selectivity assay (AID 1347050)
Summary of the method: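 Luminescence from a genetically encoded cGMP luciferase biosensor in hNpr2-expressing HEK293 cells is read before and 20 min after adding 1 nM hNppC. Test compounds, in interplate 1:5 titrations, are added 30-50 min ahead of the agonist.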

[4] = NS1 protein of Zika virus - qHTS assay to identify small molecule inhibitors in human HEK 293 cells (AID 1347053; active = well fitted curve in the direction sought with a large enough effect; an effect the other way counts as inactive or inconclusive; also: series mostly up to about 46 µM; nearly all actives have a fitted effect of over 55% in size)
Summary of the method: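 TR-FRET signal from two anti-ZIKV NS1 antibodies quantified NS1 in HEK 293 cells 24 h after MR766 infection at MOI = 0.5; compounds were added 1 h before virus. Uninfected cells and infected cells defined the NS1 normalization range.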

[5] = target: T1, Tyrosine-protein phosphatase non-receptor type substrate 1 (Homo sapiens) + Leukocyte surface antigen CD47 (Homo sapiens) (UniProt P78324+Q08722); experiment: CD47-SIRPalpha protein protein interaction - LANCE assay qHTS validation (AID 1347057; active = well fitted curve in the direction sought with a large enough effect in the signal ratio, with a control signal flat, not every such curve was filed as active; the % refers to the signal ratio; also: series mostly up to about 38 µM)
Summary of the method: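 Inhibition of soluble CD47/SIRPalpha ectodomain association by titrated compounds, measured as 665/615 nm time-resolved FRET ratio after sequential 30 min room-temperature incubations.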

[6] = target: T1, Tyrosine-protein phosphatase non-receptor type substrate 1 (Homo sapiens) + Leukocyte surface antigen CD47 (Homo sapiens); experiment: CD47-SIRPalpha protein protein interaction - HTRF assay qHTS validation (AID 1347058; active = well fitted curve in the direction sought with a large enough effect in the signal ratio, not every such curve was filed as active; the % refers to the signal ratio; also: series mostly up to about 38 µM)
Summary of the method: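 Soluble extracellular domains (6His-CD47, Avi-tag-biotinylated SIRPalpha) in PBS pH 7.4 with 0.05% IGEPAL CA-630. Compounds were preincubated 30 min at RT with CD47 and anti-His-Eu, then SIRPalpha and SAV-XL665 were added. TR-FRET 665/615 ratio.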

[7] = target: T1, Tyrosine-protein phosphatase non-receptor type substrate 1 (Homo sapiens) + Leukocyte surface antigen CD47 (Homo sapiens); experiment: CD47-SIRPalpha protein protein interaction - Alpha assay qHTS validation (AID 1347059; active = well fitted curve in the direction sought with a large enough effect; an effect the other way counts as inactive or inconclusive;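 also: bead proximity luminescence from CD47 binding SIRPalpha after compound preincubation with SIRPalpha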)
Summary of the method: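 SIRPalpha-biotin 25 nM + cpd, 30 min RT, dark; add CD47-His 12.5 nM, 30 min; add Ni-NTA/SAV beads 10 ug/mL, 30 min; AlphaScreen. Buffer PBS pH 7.4 + 0.05% IGEPAL CA-630. Non-biotinylated SIRPalpha as control inhibitor.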

[8] = target: Parathyroid hormone/parathyroid hormone-related peptide receptor (Homo sapiens) (UniProt Q03431); experiment: qHTS for PTHR1 Agonists: Optimization Screen against the NCGC LOPAC library (AID 1347079; active = well fitted curve in the direction sought with a large enough effect; an effect the other way counts as inactive or inconclusive;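 also: GloSensor cAMP luminescence in HEK-293 GP2 cells expressing human PTHR1 with IBMX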; also: potency is read from the fitted curve at half-maximal effect)
Summary of the method: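 HEK-293 GP2 cells, PTHR1 + GloSensor cAMP; 3000 cells/well, o/n. Luciferin + IBMX 0.5mM each (stock), 1 hr 37C. Cpd titration, 1 hr 37C. Lum after 15 min RT. Ctrl M-PTH(1-15) top 10uM.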

[9] = qHTS for Inhibitors of the Functional Ribonucleoprotein Complex (vRNP) of Lassa (LASV) Arenavirus: LASV Primary Screen - GLuc reporter signal (AID 1347082; calls by dose curve; tested in HEK293 reporter line; also: series mostly up to about 57 µM; nearly all actives have a fitted effect of over 60% in size)
[10] = qHTS for Inhibitors of the Functional Ribonucleoprotein Complex (vRNP) of Lassa (LASV) Arenavirus: Viability assay - alamar blue signal for LASV Primary Screen (AID 1347083; calls by dose curve; tested in HEK293 reporter line; also: series mostly up to about 57 µM; nearly all actives have a fitted effect of over 80% in size)
[11] = qHTS for Inhibitors of the Functional Ribonucleoprotein Complex (vRNP) of Lymphocytic Choriomeningitis Arenaviruses (LCMV): Viability assay - alamar blue signal for LCMV Primary Screen (AID 1347085; calls by dose curve; tested in HEK293 reporter line; also: series mostly up to about 57 µM; nearly all actives have a fitted effect of over 80% in size)
[12] = target: Nucleoprotein (Lymphocytic choriomeningitis virus (strain Armstrong)) (UniProt P09992); experiment: qHTS for Inhibitors of the Functional Ribonucleoprotein Complex (vRNP) of Lymphocytic Choriomeningitis Arenaviruses (LCMV): LCMV Primary Screen - GLuc reporter signal (AID 1347086); also: series mostly up to about 57 µM; nearly all actives have a fitted effect of over 70% in size
[13] = P-glycoprotein substrates identified in KB-8-5-11 adenocarcinoma cell line, qHTS therapeutic library screen (AID 1346987; active = well fitted curve in the direction sought with a large enough effect; an effect the other way counts as inactive or inconclusive; also: nearly all actives have a fitted effect of over 65% in size)
Summary of the method: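 Compounds are pinned in dose-response onto KB-8-5-11 cells (500 cells/well, colchicine-free medium) and left 72 h at 37 degree C. CellTiter-Glo luminescence then yields AC50 values.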

[14] = qHTS of pediatric cancer cell lines to identify multiple opportunities for drug repurposing: Primary screen for TC32 cells (AID 1347089; active = well fitted curve in the direction sought with a large enough effect; an effect the other way counts as inactive or inconclusive; also: nearly all actives have a fitted effect of over 60% in size)
Summary of the method: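 Luminescent CellTiter-Glo read-out of metabolically active TC32 cells after 48 h compound exposure. Primary: MIPE 11-point, 0.78 nM–46 µM; NPC 8-point, 0.59 nM–46 µM. Confirmatory: 11-point dilutions.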

[15] = qHTS of pediatric cancer cell lines to identify multiple opportunities for drug repurposing: Primary screen for DAOY cells (AID 1347090; active = well fitted curve in the direction sought with a large enough effect; an effect the other way counts as inactive or inconclusive; also: series mostly up to about 46 µM; nearly all actives have a fitted effect of over 55% in size)
Summary of the method: (§1)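 Viability measured as metabolically active cells via CellTiter-Glo luminescence following 48 hours of compound exposure, 11-point dilutions in confirmatory testing. 500-1,000 cells/well plated 5 hours before dosing; controls were DMSO and 2.3 µM bortezomib.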

[16] = qHTS of pediatric cancer cell lines to identify multiple opportunities for drug repurposing: Primary screen for SJ-GBM2 cells (AID 1347091; active = well fitted curve in the direction sought with a large enough effect; an effect the other way counts as inactive or inconclusive)
Summary of the method: as §1

[17] = qHTS of pediatric cancer cell lines to identify multiple opportunities for drug repurposing: Primary screen for A673 cells (AID 1347092; active = well fitted curve in the direction sought with a large enough effect; an effect the other way counts as inactive or inconclusive; also: nearly all actives have a fitted effect of over 45% in size)
Summary of the method: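 A673 cells (500-1,000 cells/well in growth media) were pre-incubated 5 h at 37 degrees C, then exposed to compounds for 48 h. Viability was read as CellTiter-Glo luminescence; concentration-response curves came directly from the primary screen.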

[18] = qHTS of pediatric cancer cell lines to identify multiple opportunities for drug repurposing: Primary screen for SK-N-MC cells (AID 1347093; active = well fitted curve in the direction sought with a large enough effect; an effect the other way counts as inactive or inconclusive; also: series mostly up to about 46 µM)
Summary of the method: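 Metabolically active cells were quantified by ATP-dependent luminescence (CellTiter-Glo, 15 min at room temperature) following 48 h treatment. Cells had been plated at 500-1,000 per well and settled for 5 h beforehand.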

[19] = qHTS of pediatric cancer cell lines to identify multiple opportunities for drug repurposing: Primary screen for BT-37 cells (AID 1347094; active = well fitted curve in the direction sought with a large enough effect; an effect the other way counts as inactive or inconclusive; also: series mostly up to about 57 µM)
Summary of the method: (§2)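 Phenotypic viability qHTS, 48 h compound exposure, CellTiter-Glo luminescence read-out; multi-concentration dosing so that potency and efficacy derive directly from the primary screen's curves.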

[20] = qHTS of pediatric cancer cell lines to identify multiple opportunities for drug repurposing: Primary screen for NB-EBc1 cells (AID 1347095; active = well fitted curve in the direction sought with a large enough effect; an effect the other way counts as inactive or inconclusive)
Summary of the method: as §2

Sequence of Atrial natriuretic peptide receptor 1 (Homo sapiens) (P16066 whole entry, looked up): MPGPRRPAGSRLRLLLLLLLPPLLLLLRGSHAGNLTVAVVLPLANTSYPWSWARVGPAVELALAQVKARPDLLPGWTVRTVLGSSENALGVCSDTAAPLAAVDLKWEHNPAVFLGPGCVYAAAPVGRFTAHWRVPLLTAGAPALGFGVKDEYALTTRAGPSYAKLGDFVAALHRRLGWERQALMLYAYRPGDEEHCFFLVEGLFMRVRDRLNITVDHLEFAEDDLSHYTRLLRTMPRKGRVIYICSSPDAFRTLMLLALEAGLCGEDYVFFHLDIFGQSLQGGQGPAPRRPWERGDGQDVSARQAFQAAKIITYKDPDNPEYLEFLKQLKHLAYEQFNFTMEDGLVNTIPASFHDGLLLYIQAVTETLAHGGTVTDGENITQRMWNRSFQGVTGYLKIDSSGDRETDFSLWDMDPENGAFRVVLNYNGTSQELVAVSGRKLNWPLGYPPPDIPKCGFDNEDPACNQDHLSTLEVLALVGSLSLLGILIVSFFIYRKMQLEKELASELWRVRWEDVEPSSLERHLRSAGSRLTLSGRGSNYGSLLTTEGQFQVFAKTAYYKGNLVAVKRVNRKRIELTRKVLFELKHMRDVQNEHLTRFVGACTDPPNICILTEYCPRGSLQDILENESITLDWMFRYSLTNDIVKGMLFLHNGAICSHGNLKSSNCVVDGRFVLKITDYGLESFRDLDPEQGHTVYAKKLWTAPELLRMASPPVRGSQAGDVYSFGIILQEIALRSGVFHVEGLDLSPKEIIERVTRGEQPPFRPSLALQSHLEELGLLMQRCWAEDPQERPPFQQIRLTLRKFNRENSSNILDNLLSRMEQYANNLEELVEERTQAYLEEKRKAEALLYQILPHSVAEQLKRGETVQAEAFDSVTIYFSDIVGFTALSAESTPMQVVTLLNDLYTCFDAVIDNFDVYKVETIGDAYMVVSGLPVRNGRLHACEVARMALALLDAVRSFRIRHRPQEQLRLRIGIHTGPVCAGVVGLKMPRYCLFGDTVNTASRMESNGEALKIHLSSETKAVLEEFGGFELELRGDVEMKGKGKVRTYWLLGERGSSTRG
T1 sequence (P78324 whole entry, looked up, the tested form may be a part): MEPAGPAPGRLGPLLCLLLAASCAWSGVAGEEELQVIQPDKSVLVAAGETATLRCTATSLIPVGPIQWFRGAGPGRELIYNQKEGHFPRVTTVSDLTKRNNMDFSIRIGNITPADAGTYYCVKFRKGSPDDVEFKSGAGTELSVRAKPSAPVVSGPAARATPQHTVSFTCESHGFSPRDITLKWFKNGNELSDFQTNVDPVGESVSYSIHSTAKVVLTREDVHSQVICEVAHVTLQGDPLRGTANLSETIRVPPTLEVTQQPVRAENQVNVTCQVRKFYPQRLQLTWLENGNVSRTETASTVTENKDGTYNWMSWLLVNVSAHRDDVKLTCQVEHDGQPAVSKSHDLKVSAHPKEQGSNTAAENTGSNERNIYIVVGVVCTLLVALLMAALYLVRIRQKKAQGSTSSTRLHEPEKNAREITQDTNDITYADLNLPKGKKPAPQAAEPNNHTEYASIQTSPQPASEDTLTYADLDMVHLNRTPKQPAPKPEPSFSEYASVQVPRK
T1 sequence (Q08722 whole entry, looked up, the tested form may be a part): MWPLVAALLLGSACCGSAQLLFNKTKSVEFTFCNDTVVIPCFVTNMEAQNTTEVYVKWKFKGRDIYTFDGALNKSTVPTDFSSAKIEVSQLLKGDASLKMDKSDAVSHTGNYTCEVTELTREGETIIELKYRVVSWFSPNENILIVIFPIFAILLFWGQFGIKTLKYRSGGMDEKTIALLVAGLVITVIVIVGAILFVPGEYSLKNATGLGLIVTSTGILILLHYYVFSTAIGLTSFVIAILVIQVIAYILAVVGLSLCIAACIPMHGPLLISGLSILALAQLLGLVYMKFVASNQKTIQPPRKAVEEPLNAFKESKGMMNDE
Sequence of Parathyroid hormone/parathyroid hormone-related peptide receptor (Homo sapiens) (Q03431 whole entry, looked up): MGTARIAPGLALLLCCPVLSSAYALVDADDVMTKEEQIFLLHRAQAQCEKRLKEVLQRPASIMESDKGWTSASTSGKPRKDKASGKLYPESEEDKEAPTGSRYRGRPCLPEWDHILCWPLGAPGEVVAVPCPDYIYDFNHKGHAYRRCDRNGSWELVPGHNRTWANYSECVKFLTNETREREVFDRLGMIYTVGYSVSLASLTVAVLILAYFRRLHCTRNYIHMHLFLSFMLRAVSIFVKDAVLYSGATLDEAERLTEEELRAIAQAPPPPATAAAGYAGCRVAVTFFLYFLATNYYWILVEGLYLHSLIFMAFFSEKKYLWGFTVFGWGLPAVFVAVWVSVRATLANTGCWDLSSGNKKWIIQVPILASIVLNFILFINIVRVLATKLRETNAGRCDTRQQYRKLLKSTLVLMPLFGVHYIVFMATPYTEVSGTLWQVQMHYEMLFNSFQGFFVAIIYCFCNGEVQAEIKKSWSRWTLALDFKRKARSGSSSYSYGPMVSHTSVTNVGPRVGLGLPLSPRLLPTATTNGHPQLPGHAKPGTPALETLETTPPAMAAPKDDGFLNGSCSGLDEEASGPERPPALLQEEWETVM
Sequence of Atrial natriuretic peptide receptor 2 (Homo sapiens) (P20594 whole entry, looked up): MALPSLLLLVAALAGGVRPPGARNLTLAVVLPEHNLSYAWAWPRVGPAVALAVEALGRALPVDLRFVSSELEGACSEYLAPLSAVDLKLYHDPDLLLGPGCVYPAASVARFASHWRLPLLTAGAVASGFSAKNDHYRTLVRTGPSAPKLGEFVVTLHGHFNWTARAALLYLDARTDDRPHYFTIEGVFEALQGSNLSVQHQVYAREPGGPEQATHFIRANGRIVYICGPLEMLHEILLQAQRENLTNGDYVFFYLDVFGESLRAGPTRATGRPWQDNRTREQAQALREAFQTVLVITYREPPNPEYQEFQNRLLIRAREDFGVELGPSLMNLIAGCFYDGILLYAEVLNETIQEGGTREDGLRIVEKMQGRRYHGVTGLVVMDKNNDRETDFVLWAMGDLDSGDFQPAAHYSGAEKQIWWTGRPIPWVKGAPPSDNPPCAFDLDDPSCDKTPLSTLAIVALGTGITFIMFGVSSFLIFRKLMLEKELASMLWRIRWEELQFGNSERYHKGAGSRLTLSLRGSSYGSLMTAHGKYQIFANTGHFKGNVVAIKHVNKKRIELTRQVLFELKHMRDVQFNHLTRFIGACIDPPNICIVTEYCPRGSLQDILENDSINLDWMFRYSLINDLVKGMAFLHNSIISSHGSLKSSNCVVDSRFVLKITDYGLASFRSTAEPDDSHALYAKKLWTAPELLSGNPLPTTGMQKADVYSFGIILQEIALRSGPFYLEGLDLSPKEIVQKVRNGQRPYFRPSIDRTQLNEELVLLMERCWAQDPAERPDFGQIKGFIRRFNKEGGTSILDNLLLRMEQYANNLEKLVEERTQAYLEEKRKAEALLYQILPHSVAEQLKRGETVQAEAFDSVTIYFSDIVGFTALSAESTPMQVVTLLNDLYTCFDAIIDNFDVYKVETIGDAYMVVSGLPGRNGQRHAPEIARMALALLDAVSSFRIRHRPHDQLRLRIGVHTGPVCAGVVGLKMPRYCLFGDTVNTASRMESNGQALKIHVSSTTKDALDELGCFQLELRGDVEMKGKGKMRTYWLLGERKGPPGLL
Sequence of Nucleoprotein (Lymphocytic choriomeningitis virus (strain Armstrong)) (P09992 whole entry, looked up): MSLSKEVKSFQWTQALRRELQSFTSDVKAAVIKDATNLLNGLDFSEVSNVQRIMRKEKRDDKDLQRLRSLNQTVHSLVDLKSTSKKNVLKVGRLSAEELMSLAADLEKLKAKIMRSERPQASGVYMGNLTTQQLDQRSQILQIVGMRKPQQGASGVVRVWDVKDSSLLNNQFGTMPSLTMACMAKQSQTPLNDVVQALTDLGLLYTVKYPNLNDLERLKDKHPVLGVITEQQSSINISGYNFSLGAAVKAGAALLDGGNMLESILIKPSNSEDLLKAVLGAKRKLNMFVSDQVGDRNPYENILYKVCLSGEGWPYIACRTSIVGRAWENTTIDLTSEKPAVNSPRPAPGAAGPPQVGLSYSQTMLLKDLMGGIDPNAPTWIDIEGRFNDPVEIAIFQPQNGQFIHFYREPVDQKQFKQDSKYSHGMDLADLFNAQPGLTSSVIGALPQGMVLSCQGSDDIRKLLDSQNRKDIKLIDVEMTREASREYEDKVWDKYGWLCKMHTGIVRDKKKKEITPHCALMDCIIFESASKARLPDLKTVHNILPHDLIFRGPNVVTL

SMILES | Potency [1] | Potency [2] | Potency [3] | outcome [4] | Potency [5] | outcome [6] | Potency [7] | Potency [8] | Potency [9] | Potency [10] | Potency [11] | Potency [12] | Potency [13] | outcome [14] | Potency [15] | outcome [16] | Potency [17] | Potency [18] | Potency [19] | outcome [20]
C[N+](C)(C)CCOC(=O)CBr | inactive | inactive | inactive | inactive | inactive | inactive | inactive | inactive | inactive | inactive | inactive | inactive | – | – | – | – | – | – | – | –
CC1=C2C[C@H]3[C@@H](CC=C4C[C@@H](O)CC[C@@]43C)[C@@H]2CC[C@]12O[C@@H]1C[C@H](C)CN[C@H]1[C@H]2C | – | – | – | – | – | – | – | – | inactive | inactive | inactive | inactive | inactive | – | – | – | – | – | – | –
CN(C)[C@@H]1C(=O)C(C(N)=O)=C(O)[C@@]2(O)C(=O)C3=C(O)c4c(O)ccc(Cl)c4[C@@](C)(O)[C@H]3C[C@@H]12 | – | – | – | – | – | – | – | – | inactive | inactive | inactive | inactive | inactive | – | – | – | – | – | – | –
CC(N)Cc1c[nH]c2ccc(O)cc12 (stereo unspecified) | inactive | inactive | inactive | inactive | inactive | inactive | inactive | inactive | inactive | inactive | inactive | inactive | – | – | – | – | – | – | – | –
C[N+]1(C)CCOC(O)(c2ccc(-c3ccc(C4(O)C[N+](C)(C)CCO4)cc3)cc2)C1 (stereo unspecified) | inactive | inactive | inactive | inactive | inactive | inactive | inactive | inactive | inactive | inactive | inactive | inactive | – | – | – | – | – | – | – | –
C/C(O)=C(\C#N)C(=O)Nc1cc(Br)ccc1Br | inactive | inactive | inactive | – | – | – | – | inactive | inactive | inactive | inactive | inactive | inactive | – | – | – | – | – | – | –
CC(C)[C@@]1(NC(=O)[C@@H]2C[C@@H]3c4cccc5[nH]cc(c45)C[C@H]3N(C)C2)O[C@@]2(O)[C@@H]3CCCN3C(=O)[C@H](Cc3ccccc3)N2C1=O | inactive | inactive | inactive | – | – | – | – | inactive | inactive | inactive | inactive | inactive | inactive | – | – | – | – | – | – | –
CN1[C@H]2CC[C@@H]1[C@@H](C(=O)O)[C@@H](OC(=O)c1ccccc1)C2 | – | – | – | – | – | – | – | – | inactive | inactive | inactive | inactive | inactive | – | – | – | – | – | – | –
CCCSP(=O)(OCC)SCCC | – | – | – | inactive | – | – | – | – | – | inactive | inactive | – | inactive | inactive | inactive | inactive | inactive | inactive | inactive | inactive
NCCCP(=O)(O)O | inactive | inactive | inactive | inactive | inactive | inactive | inactive | inactive | inactive | inactive | inactive | inactive | – | – | – | – | – | – | – | –
O[C@H]1[C@H]2[C@H](O)CCCN2C[C@H]1O | – | – | – | – | – | – | – | – | inactive | inactive | inactive | inactive | inactive | – | – | – | – | – | – | –
O=C1CC[C@@]2(O)C3Cc4ccc(O)c5c4C2(CCN3CC2CC2)[C@H]1O5 (stereo partly specified) | inactive | inactive | inactive | inactive | inactive | inactive | inactive | inactive | inactive | inactive | inactive | inactive | – | – | – | – | – | – | – | –
C=CCN(C1=NCCN1)c1c(Cl)cccc1Cl | inactive | inactive | inactive | – | – | – | – | inactive | inactive | inactive | inactive | inactive | inactive | – | – | – | – | – | – | –
C[C@@H]1[C@@H]2Cc3ccc(O)cc3[C@@]1(C)CCN2CC1CC1 | inactive | inactive | inactive | – | – | – | – | inactive | inactive | inactive | inactive | inactive | inactive | – | – | – | – | – | – | –
c1ccc2c(N3CCNCC3)cccc2c1 | inactive | inactive | inactive | inactive | inactive | inactive | inactive | inactive | inactive | inactive | inactive | inactive | – | – | – | – | – | – | – | –
O=[N+]([O-])c1cc(O)c(O)c([N+](=O)[O-])c1 | inactive | inactive | inactive | inactive | inactive | – | inactive | inactive | inactive | inactive | inactive | inactive | – | – | – | – | – | – | – | –
CCCC[N+]1(C)C2CC(OC(=O)[C@H](CO)c3ccccc3)CC1C1OC12 (stereo partly specified) | inactive | inactive | inactive | inactive | inactive | inactive | inactive | inactive | inactive | inactive | inactive | inactive | – | – | – | – | – | – | – | –
O=[N+]([O-])c1ccc2nc(N3CCNCC3)ccc2c1 | inactive | inactive | inactive | inactive | inactive | – | inactive | inactive | inactive | inactive | inactive | inactive | – | – | – | – | – | – | – | –
CC(=O)NBr | inactive | inactive | inactive | inactive | inactive | inactive | inactive | inactive | inactive | inactive | inactive | inactive | – | – | – | – | – | – | – | –
OCc1cnc[nH]1 | inactive | inactive | inactive | inactive | inactive | inactive | inactive | inactive | inactive | inactive | inactive | inactive | – | – | – | – | – | – | – | –
CC(Cc1ccc(OCC(=O)O)cc1)NCC(O)c1cccc(Cl)c1 (stereo unspecified) | inactive | inactive | inactive | inactive | inactive | inactive | inactive | inactive | inactive | inactive | inactive | inactive | – | – | – | – | – | – | – | –
NCC(CP(=O)(O)O)c1ccc(Cl)cc1 (stereo unspecified) | inactive | inactive | inactive | inactive | inactive | – | inactive | 18.9 µM (active) | inactive | inactive | inactive | inactive | – | – | – | – | – | – | – | –
CN1CC[C@@]2(C)c3cc(OC(=O)Nc4ccccc4)ccc3N(C)[C@@H]12 | inactive | inactive | inactive | inactive | inactive | – | inactive | inactive | inactive | inactive | inactive | inactive | – | – | – | – | – | – | – | –
